Measured values published in the supplement of paper PMC3414501.
Where a name gives a salt, the structure may show the parent alone. Unmarked numbers belong to inactive results.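 Rule for the calls: active = score above 5; some higher scores were not called.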

Test system: S. cerevisiae SK1 pCDA2-eGFP (USY613), sporulating
Experiment: CDA2-GFP sporulation assay sensitivity score (z-score vs DMSO controls); higher = stronger inhibition of sporulation, active = hit call of the paper

SMILES	CDA2-GFP sporulation assay sensitivity score
CN1CCCC(n2nc(Cc3ccc(Cl)cc3)c3ccccc3c2=O)CC1 (stereo not drawn) [Azelastine hydrochloride] (stock concentration (mM, diluted 1:100): 9.1)	0.63
CN1[C@@H]2CC[C@H]1C[C@@H](OC(=O)c1c[nH]c3ccccc13)C2 [Tropisetron hydrochloride] (stock concentration (mM, diluted 1:100): 7.7)	1.1
O=C(O)c1cc(/N=N/c2ccc(S(=O)(=O)Nc3ccccn3)cc2)ccc1O [Sulfasalazine] (stock concentration (mM, diluted 1:100): 10)	2.13
Nc1nc(O)c2ncn(CCC(CO)CO)c2n1 [Penciclovir] (stock concentration (mM, diluted 1:100): 10)	0.81
O=C(c1ccccc1)c1ccc2n1CCC2C(=O)O (stereo not drawn) [Toradol] (stock concentration (mM, diluted 1:100): 6.8)	-1.05
OC[C@H]1O[C@@H](n2cnc3c(N[C@H]4CCC[C@@H]4O)ncnc32)[C@@H](O)C1O (stereo partly drawn) (stock concentration (mM, diluted 1:100): 10)	2.98
CC(C)c1nc(CN(C)C(=O)N[C@H](C(=O)N[C@@H](Cc2ccccc2)C[C@H](O)[C@H](Cc2ccccc2)NC(=O)OCc2cncs2)C(C)C)cs1 [Ritonavir] (stock concentration (mM, diluted 1:100): 10)	-0.68
COc1cc(C(=O)NS(=O)(=O)c2ccccc2C)ccc1Cc1cn(C)c2ccc(NC(=O)OC3CCCC3)cc12 [Zafirlukast] (stock concentration (mM, diluted 1:100): 10)	0.72
CCOC(=O)O[C@]1(C(=O)OCCl)CC[C@H]2[C@@H]3CCC4=CC(=O)C=C[C@]4(C)[C@H]3[C@@H](O)C[C@@]21C [Loteprednol etabonate] (stock concentration (mM, diluted 1:100): 10)	0
C[C@@H]1C[C@H]2[C@@H]3CCC4=CC(=O)C=C[C@]4(C)[C@@]3(F)[C@@H](O)C[C@]2(C)[C@H]1C(=O)CO [Desoximetasone] (stock concentration (mM, diluted 1:100): 10)	0.62
Nc1nc(N)nc(-c2cc(Cl)ccc2Cl)n1 [Irsogladine maleate] (stock concentration (mM, diluted 1:100): 6.9)	0.91
CCOC(=O)c1ccc(OC(=O)CCCCCNC(=N)N)cc1 [Gabexate mesylate] (stock concentration (mM, diluted 1:100): 7.7)	2.43
CC(C)(C)NC(=O)[C@@H]1C[C@@H]2CCCC[C@@H]2CN1C[C@@H](O)[C@H](Cc1ccccc1)NC(=O)[C@H](CC(N)=O)NC(=O)c1ccc2ccccc2n1 [Saquinavir mesylate] (stock concentration (mM, diluted 1:100): 8.8)	-0.34
CC(CCCCC(=O)Nc1ccc(C(F)(F)F)cc1)NCCc1cnc[nH]1 (stereo not drawn) (stock concentration (mM, diluted 1:100): 10)	2.58
CO[C@H]1/C=C/O[C@@]2(C)Oc3c(C)c(O)c4c(O)c(c(/C=N/N5CCN(C6CCCC6)CC5)c(O)c4c3C2=O)NC(=O)/C(C)=C\C=C\[C@H](C)[C@H](O)[C@@H](C)[C@@H](O)[C@@H](C)[C@H](OC(C)=O)[C@@H]1C [Rifapentine] (stock concentration (mM, diluted 1:100): 10)	14.2
O=C(CCCN1CCC(O)(c2ccc(Cl)cc2)CC1)c1ccc(F)cc1 [Haloperidol] (stock concentration (mM, diluted 1:100): 10)	8.19 (active)
C#C[C@]1(O)CC[C@H]2[C@@H]3CCc4cc(OC)ccc4[C@H]3CC[C@@]21C [Mestranol] (stock concentration (mM, diluted 1:100): 10)	4.85
CC(=O)[C@@]1(O)CC[C@H]2[C@@H]3C[C@H](C)C4=CC(=O)CC[C@]4(C)[C@H]3CC[C@@]21C [Medroxyprogesterone] (stock concentration (mM, diluted 1:100): 10)	-0.44
